The results in this text go back to PubChem BioAssay AID485270 (The Scripps Research Institute Molecular Screening Center, 2010).

About 5,800 (1.8%) of roughly 330,000 compounds were called active. Only a selection was taken, and actives are over-represented in it overall. Unmarked numbers belong to inactive results. Rule as the data show it: active = inhibition mostly above about 38% (no sharp cut-off); inactive = mostly below about 40%.

Chain of Orexin/Hypocretin receptor type 1 (Homo sapiens) (O43613 whole entry, looked up): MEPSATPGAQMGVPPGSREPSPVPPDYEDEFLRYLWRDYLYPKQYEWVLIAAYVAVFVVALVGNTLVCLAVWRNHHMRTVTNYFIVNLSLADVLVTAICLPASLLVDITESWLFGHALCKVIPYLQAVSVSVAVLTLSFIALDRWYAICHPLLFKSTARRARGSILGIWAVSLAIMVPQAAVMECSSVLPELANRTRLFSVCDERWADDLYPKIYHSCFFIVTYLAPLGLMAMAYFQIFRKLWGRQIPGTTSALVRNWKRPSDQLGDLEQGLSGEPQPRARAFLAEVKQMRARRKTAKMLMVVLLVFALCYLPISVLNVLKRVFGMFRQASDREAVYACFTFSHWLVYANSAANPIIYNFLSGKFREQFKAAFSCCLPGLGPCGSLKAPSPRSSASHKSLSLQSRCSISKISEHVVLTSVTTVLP

This assay addresses Orexin/Hypocretin receptor type 1 (Homo sapiens) (UniProt O43613). Put plainly: antagonists of human orexin 1 receptor (OX1R) (AID 485270).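 Also: 0% = agonist challenge alone and 100% = reference antagonist.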 The conditions noted are these: OX1R-expressing cells, FRET antagonist read-out; at 6.6 µM; hits give high values.
As a reminder, the inhibition is the change of the read-out against control, counted positive when it falls. As for `O=C(Cn1cnc2ccccc2c1=O)NNC(=O)c1ccccc1F`, the inhibition is 6.41%. Consider `C=CCn1c(SCn2nnc3ccccc3c2=O)nnc1-c1ccc(Cl)cc1`, for which the inhibition is 25%. The figure for `O=C(CN1C(=O)NC2(CCCCCC2)C1=O)Nc1ccc([N+](=O)[O-])cc1` is 11.2%; for `O=C(Nc1cc(S(=O)(=O)Nc2ccc(Cl)cc2)ccc1O)c1ccc(F)cc1F` it is 8.71%.

As for `CC(=O)Nc1ccc(S(=O)(=O)NCCC(=O)N2CCN(c3ccccc3Cl)CC2)cc1`, the inhibition was 13.1%. The figure for `C#CCOCCOCCOCCNc1nc(N2CCN(C(=O)[C@H](CCCN=C(N)N)n3cc(C(N)[C@@H](C)CC)nn3)CC2)nc(N2CCN(C(=O)[C@H](CO)n3cc([C@@H](N)C(C)C)nn3)CC2)n1` (stereo not given in full) is 1.49%; for `COc1cc(C(=S)N2CCOCC2)cc(OC)c1OC(=O)c1ccc([N+](=O)[O-])cc1[N+](=O)[O-]` it is 113% (active); for `O=c1[nH]c(=O)c2nc3ccccc3nc2[nH]1` it is 53.3% (active). With `COc1ccccc1-c1sc2ccccc2c1C#CC1(O)CCCCC1`, the inhibition was 6.27%. As to `COc1cccc(-c2sc3ccc(OC)cc3c2-c2ccc(OCCN3CCCCC3)cc2)c1`, the inhibition was 3.65%. In the case of `CC1O[C@@H](OC2C(O)C(C)O[C@H](OC(=O)[C@]34CCC(C)(C)C[C@H]3C3=CCC5[C@@]6(C)CC(O)C(O[C@@H]7OC(CO)C(O)[C@@H](O)[C@@H]7O)[C@@](C)(C(=O)O)C6CC[C@@]5(C)[C@]3(CO)CC4)C2O[C@H]2OC(C)[C@@H](O[C@@H]3OCC(O[C@@H]4OC(CO)C(O)[C@H](O)C4O)[C@@H](O)[C@@H]3O)[C@H](O)C2O)C(O)C(O)C1O` (stereo not given in full), the inhibition was 10.6%. The figure for `COc1ccc(C(=O)NCC(=O)N/N=C/c2ccc([N+](=O)[O-])s2)cc1OC` is 44%; for `COCCCNC(=O)CC1C[C@H](C(=O)N2CCCCC2)[C@@]2(CCc3ccccc3)c3[nH]c4ccccc4c3CCN2C1=O` (stereo not given in full) it is 2.77%. The figure for `N#Cc1c(NC(=O)CCCN2C(=O)c3ccccc3C2=O)oc(-c2ccccc2)c1-c1ccccc1` is 48.7% (active); for `COc1ccc2[nH]c3c(c2c1)CCN1C(=O)C(CC(=O)NCCCN(C)C)C[C@H](C(=O)N2CCOCC2)[C@@]31CCC1CCCC1` (stereo not given in full) it is -1.98%; for `COc1cccc(C(=O)NNC(=O)c2cccc(F)c2)c1` it is -10.7%. Regarding `COc1ccc(-c2cc(C(=O)N(C)Cc3ccc(OC)c(OC)c3OC)c3ccccc3n2)cc1OC`, the inhibition is 39.4%. For the compound `C/C(N)=C(/C#N)C(=O)COC(=O)c1cc(-c2ccccc2)nc2ccc(Br)cc12`, the inhibition is 8.99%. The figure for `COC(=O)[C@]1(Cc2ccccc2)N[C@H](CN(C)S(=O)(=O)c2ccc(F)cc2)[C@@H]2C(=O)N(Cc3ccccc3)C(=O)[C@@H]21` is 15.4%. As for `CCSc1nsc(NC(=O)Nc2cccc(C(C)=O)c2)n1`, the inhibition was 84.2% (active). Turning to `Cc1ccc(C(=O)Nc2ccn(C)n2)cc1`, the inhibition was -1.37%. The figure for `CCC1CCCCN1C(=S)NC(=O)c1ccco1` (stereo not given) is 0.14%. For `COc1ccc(N2CC(C(=O)NCCN3C(=O)S/C(=C\c4cccnc4)C3=O)CC2=O)c(OC)c1` (stereo not given), the inhibition is 153% (active). For the compound `O=C(NCc1ccccc1)c1onc(CSc2ccncc2)c1C(=O)NCc1ccccc1`, the inhibition is 16.4%. `Cc1ccc(N(CC(=O)Nc2cc(C)cc(C)c2)S(=O)(=O)c2cccc3nonc23)cc1`: the inhibition is 46.5% (active).

Turning to `CC(C)N(C(=O)[C@H]1C[C@H](CC(=O)NC(C)(C)C)C(=O)N2CCc3c([nH]c4ccc(Cl)cc34)[C@]12C)C(C)C`, the inhibition is 8.54%. For the compound `CC1CN(C(=O)c2ccccc2NS(=O)(=O)c2cccc([N+](=O)[O-])c2)CC(C)O1` (stereo not given), the inhibition was 27.1%. In the case of `O=C(CC1SCCNC1=O)Nc1ccc(Cl)c(Cl)c1` (stereo not given), the inhibition was 10.1%.

Consider `Cn1cccc1C(=O)OCC(=O)NCCc1ccccc1`, for which the inhibition is 5.82%.

With `Cc1cccc(NS(=O)(=O)c2ccc(C)c(C(=O)NCc3cccnc3)c2)c1`, the inhibition was 6.94%. `O=C(CSc1ncn[nH]1)Nc1ccc(Br)cc1Br`: the inhibition is 5.47%. Regarding `COCCN(Cc1nc(-c2ccc(C(F)(F)F)cc2)no1)C(C)C`, the inhibition was -2.95%. The figure for `Clc1ccccc1SCc1nc2ccccc2[nH]1` is 24.1%. Take `COCC(=O)N1CCc2ccc(NC(=O)c3ccccc3Cl)cc2C1`: the inhibition is -9.22%. For the compound `Cc1[nH]n(C)c(=O)c1C(=O)c1c(-c2c(Cl)cccc2Cl)noc1C`, the inhibition is 38.8%.

Take `CCOc1cc(/C=C(\C#N)c2nc(-c3cccs3)c(NC(C)=O)s2)ccc1O`: the inhibition was 65.7% (active). Consider `CCN(CC)c1ccc(C(=O)c2cnc(/N=C/N(C)C)s2)cc1`, for which the inhibition is 66.5% (active). On to `Cc1ccc2c(c1)nnc1nnc(SCC(=O)O)n12`, for which the inhibition is 89.5% (active).

As to `C=C1c2cccc(OC)c2O[C@H](C(=O)OCC)[C@@H]1CCCCCC`, the inhibition is 1.8%. Regarding `CCC(=C/c1sc2ccc3ccccc3c2[n+]1C)/C=C1\Sc2ccc3ccccc3c2N1C`, the inhibition was 42.8% (active).

As for `CCOC(=O)C1CCCN(C(=O)CSc2nnc3nc(C)cc(C)n23)C1` (stereo not given), the inhibition is 0.28%. For the compound `Cc1n[nH]c(=O)c2c(NC(=O)COC(=O)c3ncc(Cl)c(Cl)c3Cl)oc(C)c12`, the inhibition is 52.6% (active). On to `CN(C(=O)CSc1cccc[n+]1[O-])C1CCCCC1`, for which the inhibition is 1.33%.

For `CCNC(=O)CSc1nc(-c2ccccc2)cs1`, the inhibition was 16.1%. Consider `Cc1cccc(C)c1OC(=O)CSc1nnc(-c2ccccc2)o1`, for which the inhibition was 27.6%. For the compound `COc1ccc(-c2csc(-c3cccs3)n2)cc1OC`, the inhibition was 11.9%. As to `C#CCOCCOCCOCCNc1nc(N2CCN(C(=O)[C@H](CCC(=O)O)n3cc(CN)nn3)CC2)nc(N2CCN(C(=O)[C@H](CCC(=O)O)n3cc(CN)nn3)CC2)n1`, the inhibition was 4.4%.

With `CC(C)(C)OC(=O)C[C@@H]1C/C=C\C[C@@H](CC(=O)NCCO)C(=O)N[C@H](Cc2c[nH]c3ccccc23)COC1=O`, the inhibition is 3.99%.

With `Cc1ccc(S(=O)(=O)Nc2ccc3c(c2)C(=O)N([C@H](C)CO)C[C@@H](C)[C@@H](CN(C)C(=O)Nc2cccc4ccccc24)O3)cc1`, the inhibition is 2.14%. Turning to `O=C(COC(=O)c1ccccc1O)NCc1ccco1`, the inhibition was 9.75%. In the case of `Cc1ccc(C(=O)OCC(=O)N2CCCCCC2)cc1S(=O)(=O)N1CCOCC1`, the inhibition is 24.3%.

For `Cc1cccc(N(CC(=O)N=Nc2c(O)[nH]c3ccccc23)S(C)(=O)=O)c1C`, the inhibition was 5.48%. Turning to `COC(=O)Cn1c(O)c(N=NC(=O)OC)c2ccccc21`, the inhibition was 41.9%. The figure for `COc1cccc(NC(=O)CN(C)C(=O)c2cc(C3CC3)nn2-c2ccccc2)c1` is 14%; for `CC(NC(=O)COC(=O)c1ccc2ccccc2n1)c1ccccc1` (stereo not given) it is 15.5%. As to `CN1C(=O)[C@H]2[C@@H](/C=C/c3ccccc3)N3C(=O)CN(Cc4ccc(-c5ccccc5)cc4)C(=O)[C@@]3(C)[C@H]2C1=O`, the inhibition was -0.45%. Take `O=C(Nc1ccc(N2CCOCC2)cc1)c1cccc(S(=O)(=O)N2CCOCC2)c1`: the inhibition was 1.87%. For the compound `O=C(OCC(=O)N1CCCCCC1)c1ccc(Br)c(S(=O)(=O)N2CCOCC2)c1`, the inhibition was 7.11%. For the compound `CC(=NNC(=O)c1ccc2nc[nH]c2c1)c1ccc(Br)cc1`, the inhibition is 4.88%. Turning to `Cc1cc(-c2ccc(C)c(S(=O)(=O)Nc3ccc(S(N)(=O)=O)cc3)c2)on1`, the inhibition was 14.9%.

On to `O=C(C1CCCN(S(=O)(=O)c2ccc([N+](=O)[O-])cc2)C1)N1CCCCC1` (stereo not given), for which the inhibition is 66.7% (active). In the case of `Cn1c(/C(C#N)=C2/CCCCCN2)nc2ccccc21`, the inhibition is 11.5%. In the case of `O=[N+]([O-])c1ccccc1Nc1ccc(O)cc1`, the inhibition was 50.7%. As to `O=C(Oc1ccccc1C(=S)N1CCCCC1)c1cc([N+](=O)[O-])cc([N+](=O)[O-])c1`, the inhibition was 123% (active).

As for `CCCCOC(=O)CCCc1ccc([N+](=O)[O-])cc1[N+](=O)[O-]`, the inhibition was 18.3%. For the compound `Cc1ccc(C(=O)Nc2ccccc2-c2ccccc2)cc1S(=O)(=O)Nc1ccccc1`, the inhibition was 5.71%. On to `COc1ccccc1CCNC(=O)C(=O)NCCC1CCCCN1S(=O)(=O)c1cccs1` (stereo not given), for which the inhibition is 57.5% (active). `CN(CCO)S(=O)(=O)c1ccc2c(c1)C(=O)c1cc(S(=O)(=O)N(C)CCO)ccc1-2`: the inhibition was 57.6% (active).

For `CCCCNS(=O)(=O)CCNCc1ccccc1OC`, the inhibition was 5.19%. Turning to `COc1ccc(C)cc1-n1nnnc1SCc1nc2ccccc2c(=O)[nH]1`, the inhibition is 35.5%.

`CC(C)(C)NC(=O)CN(C(=O)c1csnn1)c1ccccc1-c1ccccc1`: the inhibition was 67.4% (active). For `COc1ccc(CCNC(=O)c2cc3sccc3n2C)cc1OC`, the inhibition was 20.4%. Turning to `Fc1ccc2[nH]c3c(N4CCSCC4)ncnc3c2c1`, the inhibition is 85.8% (active). Turning to `Cc1ccc2c(c1)NC(=O)[C@@]1(C)[C@@H](c3ccccc3)[C@H]3COc4ccc(Cl)cc4[C@@H]3N1C2=O`, the inhibition was 27.8%. The figure for `COc1cc2ccccc2cc1C(=O)Nc1ccncc1` is 17.8%; for `COc1ccc(S(=O)(=O)N(C)C[C@@H]2Oc3ccc(NS(=O)(=O)c4cn(C)cn4)cc3C(=O)N([C@@H](C)CO)C[C@@H]2C)cc1` it is 1.11%; for `COc1cccc(/C=C2\C=C(c3ccc(C)cc3)OC2=O)c1OC(C)=O` it is -6.31%. For the compound `S=c1[nH]nc(-c2cc(-c3ccccc3)n[nH]2)n1/N=C/c1c2ccccc2cc2ccccc12`, the inhibition was 117% (active). Consider `COc1cc(NC(=O)COC(=O)c2ccc([N+](=O)[O-])s2)cc(OC)c1OC`, for which the inhibition is 47.4% (active).

Turning to `CC(OC(=O)c1cc2ccccc2[nH]1)C(=O)N(C)c1ccccc1` (stereo not given), the inhibition was 5.48%. Consider `COc1ccc(Cc2nnc(SCC(=O)Nc3ccc(C)c(Cl)c3)[nH]c2=O)cc1`, for which the inhibition is 27%. Consider `CC(=O)c1c(C)[nH]c(C(=O)COC(=O)c2cccs2)c1C`, for which the inhibition was 15%.

For the compound `Cc1cccc(NC(=O)CSc2nc3[nH]ncc3c(=O)[nH]2)c1`, the inhibition is 10.4%. For the compound `Cc1ccc(S(=O)(=O)N2CCN(C(=O)CN3C(=O)NC(C)(c4ccc(Cl)cc4)C3=O)CC2)c(C)c1` (stereo not given), the inhibition was 4.7%.

In the case of `COC(=O)c1ccc(/C=N/NC(=O)C(=O)N2CCCCCC2)cc1`, the inhibition is 44.8%. Take `COc1cccc(C(=O)NC(=O)Nc2nc(C)cc(C(F)(F)F)n2)c1`: the inhibition was 64.4% (active).

In the case of `Cc1cc(NC(=O)COC(=O)/C=C/c2ccc(C)o2)no1`, the inhibition was 1.38%. Consider `CS(=O)(=O)c1ccc(C(=O)NNC(=O)c2cccs2)cc1`, for which the inhibition was 1.62%.

On to `O=C(NCC1CCCO1)c1cc(-c2ccccc2)nc2ccccc12` (stereo not given), for which the inhibition is -0.29%.

For `CCc1ccccc1NC(=O)c1ccc2snnc2c1`, the inhibition was 19.6%.
